This passage reports Potency and activity change, negative = inhibition results from PubChem BioAssay AID411 (National Center for Advancing Translational Sciences (NCATS), 2006).

Screen size: about 72,000 compounds; about 1,600 (2.2%) were called active. The entries come from a sample that favours actives as a whole. A call without a number means that no potency is given here. A number with no mark means an inactive call. Calls follow the shape of the dose curve; as a rule, active = well fitted inhibition curve with a large enough effect; inconclusive = small, poorly fitted or top-dose-only effect; inactive = flat fitted curve, though single readings scatter.
Potency is read from the fitted curve at half-maximal effect.

Sequence of Luciferin 4-monooxygenase (Photinus pyralis) (P08659 whole entry, looked up): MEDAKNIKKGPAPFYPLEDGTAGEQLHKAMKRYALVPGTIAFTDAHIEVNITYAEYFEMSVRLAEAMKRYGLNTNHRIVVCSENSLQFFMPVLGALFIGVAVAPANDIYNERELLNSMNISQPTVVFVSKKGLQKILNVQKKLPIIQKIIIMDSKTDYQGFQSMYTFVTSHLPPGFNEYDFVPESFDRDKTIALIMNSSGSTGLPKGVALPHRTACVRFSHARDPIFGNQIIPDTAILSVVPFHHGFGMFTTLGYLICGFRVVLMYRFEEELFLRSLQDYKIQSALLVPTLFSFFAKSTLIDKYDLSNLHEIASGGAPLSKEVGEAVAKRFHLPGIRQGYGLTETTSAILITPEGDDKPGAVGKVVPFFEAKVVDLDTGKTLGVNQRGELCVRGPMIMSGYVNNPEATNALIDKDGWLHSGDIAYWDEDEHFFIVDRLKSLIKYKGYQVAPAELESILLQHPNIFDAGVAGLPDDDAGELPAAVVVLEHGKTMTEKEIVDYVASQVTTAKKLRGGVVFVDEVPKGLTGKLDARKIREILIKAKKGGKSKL

The assay has as its target Luciferin 4-monooxygenase (Photinus pyralis) (UniProt P08659). As to the kind of experiment: qHTS Assay for Inhibitors of Firefly Luciferase. Also: nearly all actives have a fitted effect of over 40% in size. The settings on record: purified firefly luciferase, luminescence, 8 min; series mostly up to 57.1 µM. Put shortly: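 Compounds were tested as concentration series (qHTS) against purified P. pyralis luciferase with luciferin and 10 uM ATP in 50 mM imidazole pH 7.2, 50 mM KCl, 7 mM MgCl2, 0.01% Tween 20, 0.05% BSA. Luminescence was read after 8 min at ambient temperature.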
In general terms: Quantitative high-throughput screening tests each substance at several concentrations.
With `Cc1nnc(SCc2ccc(C(=O)c3ccc(Cl)cc3)o2)n1-c1ccccc1`, the Potency was 12.6 µM (active).

`COc1ccc2c(c1)C=CC1(O2)N(CCO)c2ccccc2C1(C)C` (stereo not given): the Potency entry was “inactive”.

In the case of `CC(=O)c1c(C)[nH]c(C(=O)NCCCN2CCCC2)c1C`, the Potency entry is “inactive”.

In the case of `Cc1c(NC(=O)Nc2ccccc2Cl)sc(=S)n1C`, the Potency entry is “inactive”.

As for `O=C(NCc1cn2ccsc2n1)Nc1ccc(Cl)cc1`, the Potency entry was “inactive”.

Turning to `Cc1cc(C(=O)COC(=O)CCCN2C(=O)c3ccccc3C2=O)c(C)n1C`, the Potency entry is “inactive”.

In the case of `Cc1ccc(OCC(=O)Nc2ccc(-c3nc4ncccc4o3)cc2)cc1`, the Potency entry was “inactive”.

Take `Cc1cc(=O)n2c3c(cccc13)CCC2`: the Potency result is “inactive”.

In the case of `Cc1noc(C)c1C(=O)Nc1ccccn1`, the Potency result was “inactive”.

For `COc1ccc2nc(N3CCCC(O)C3)c(C#N)cc2c1` (stereo not given), the Potency is 12.6 µM (active).

As for `C/C(=C\C(=O)c1ccccc1)Nc1cccc(O)c1`, the Potency is 7.94 µM (active).

As to `O=C(Oc1cccnc1)c1cc2ccccc2oc1=O`, the Potency result is “inactive”.

On to `CCOC(=O)Cc1csc(NC(=O)Nc2ccccc2)n1`, for which the Potency was 12.6 µM (active).

Regarding `Cc1ccc(-n2ncc3c(N4CCN(c5ccc(F)cc5)CC4)ncnc32)c(C)c1`, the Potency entry is “inactive”.

Regarding `COc1cccc(-c2nc3cc(C)ccc3o2)c1`, the Potency is 3.98 µM (active).

Take `CCN(CC)C(=O)N1CCN(C(=O)c2ccc(C)cn2)CC1`: the Potency entry was “inactive”.

As for `CCOc1cccc(C(=O)Nc2cccnc2)c1`, the Potency result was “inactive”.

Turning to `Nc1nc(SCCOc2ccccc2)n[nH]1`, the Potency result is “inactive”.

With `Cc1nc2ccc(NC(=O)N3CCC(c4ccccc4)C3)cc2nc1C` (stereo not given), the Potency entry was “inactive”.

For the compound `CCc1ccccc1NC1c2ccccc2C(=O)N1c1cccnc1` (stereo not given), the Potency entry was “inactive”.

In the case of `O=C(NCc1ccco1)c1sc2cccc(F)c2c1Cl`, the Potency entry was “inactive”.

Regarding `COc1ccc(C(=O)Nc2ccc3c(c2)OCO3)cc1OC`, the Potency is 12.6 µM (active).

Consider `COC(=O)c1cc(NC2c3ccccc3C(=O)N2c2ccc(Cl)cn2)cc(C(=O)OC)c1` (stereo not given), for which the Potency is 7.94 µM (active).

For the compound `CN(c1nc2ccccc2n2c(-c3ccco3)nnc12)S(=O)(=O)c1ccccc1`, the Potency entry was “inactive”.

With `c1c2c(cc3sc(N4CCCCC4)nc13)OCCO2`, the Potency was 1.58 µM (active).

Consider `Cc1cc(NC(=O)c2cc(-c3cccs3)on2)nn1Cc1ccc(Cl)cc1`, for which the Potency result is “inactive”.

For `Cc1onc(-c2ccccc2)c1C(=O)N1CCOCC1`, the Potency result is “inactive”.

As for `CNc1nc(-c2ccccc2OC)nc2ccccc12`, the activity change, negative = inhibition was -0.211% [at 2.29 µM].

On to `Clc1ccc(Nc2nc(-c3cccs3)cs2)nc1`, for which the Potency entry was “inactive”.

As for `Cc1ccc(NC(=O)CSc2nnc(-c3cnccn3)n2Cc2ccco2)cc1C`, the Potency entry was “inactive”.

On to `CCOc1ccc(C(=O)Nc2ccncc2)cc1`, for which the Potency result is “inactive”.

Take `O=C(OC1CCOC1=O)c1ccc(-c2nc3ccccc3s2)s1` (stereo not given): the Potency was 2.51 µM (active).

Consider `COc1ccc(N2CCN(C(=O)CSc3nc4cc(OC)c(OC)cc4cc3C#N)CC2)cc1`, for which the Potency entry was “inactive”.

Turning to `O=C(c1csnn1)N1CCC[C@@]2(CCN(c3cccc(-c4ccccc4)c3)C2)C1`, the activity change, negative = inhibition is 0.28% [at 11.4 µM].

As to `Cn1c(=O)n(C)c2cc(C(=O)Nc3ccc4c(c3)OCO4)ccc21`, the Potency entry is “inactive”.

`CN(c1ccc(C(=O)NCCC2=CCCCC2)cc1)S(C)(=O)=O`: the Potency entry was “inactive”.

For `CCCn1c(=O)c2[nH]c(-c3ccc(OCC(=O)NCCN)cc3)nc2n(CCC)c1=O`, the Potency entry is “inactive”.

`CCCOC(=O)Nc1ccccc1C(N)=O`: the Potency result was “inactive”.

For the compound `CCCn1c(=O)c2ccccc2n2c(SCC(=O)/C(C#N)=C(\C)N)nnc12`, the Potency result was “inactive”.

For `COc1ccccc1OCCOc1ccc(/C=N/n2cnnc2)cc1`, the Potency entry is “inactive”.

`CCCC(=O)Nc1cccc(-c2cn3ccsc3n2)c1`: the Potency was 15.8 µM (active).

With `O=C(CCN1C(=O)c2ccncc2C1=O)Nc1ccc2c(c1)OCCO2`, the Potency result was “inactive”.

For the compound `Cc1ccc(-c2noc(CCC(=O)Nc3ccccc3N3CCN(C)CC3)n2)cc1`, the Potency entry is “inactive”.

On to `CC(=O)N1CCC2(CCCN(Cc3ccc(C#N)cc3)C2)CC1`, for which the activity change, negative = inhibition was 0.0675% [at 11.4 µM].

Consider `O=S(=O)(NCCNS(=O)(=O)c1ccccc1)c1ccccc1`, for which the Potency entry was “inactive”.

In the case of `Cn1c(=O)c2c(n(Cc3ccccc3)c1=O)NC(=O)C2CC(=O)N1CCc2ccccc2C1` (stereo not given), the Potency result is “inactive”.

Turning to `Cc1ccnc(N2C(=O)c3ccccc3C2Nc2ccc3c(c2)OCCO3)c1` (stereo not given), the Potency entry was “inactive”.

Consider `Cc1ccc(F)cc1NC(=O)c1ccc2c(c1)OCO2`, for which the Potency result was “inactive”.

Regarding `Nc1ncc(-c2cc3ccccc3oc2=O)s1`, the Potency was 12.6 µM (active).

Turning to `c1ccc(-n2ncc3c(N4CCCC4)ncnc32)cc1`, the Potency was 5.01 µM (active).

Regarding `O=S1(=O)CCN2C(=N1)SC1=C2CCN(Cc2ccccc2)C1`, the Potency result was “inactive”.

In the case of `CCCOc1ccc(/C(O)=C2/C(=O)C(=O)N(CCN(C)C)C2c2ccc(OC)c(OC)c2)cc1` (stereo not given), the Potency entry was “inactive”.

Turning to `CCN(CC)S(=O)(=O)c1cc(C(=O)Nc2ccccn2)ccc1C`, the Potency is 15.8 µM (active).

In the case of `c1ccc(CNc2ncncc2-c2cccnc2)cc1`, the activity change, negative = inhibition is -1.06% [at 2.29 µM].

Regarding `COc1ccc(OC)c(N=Cc2c(O)[nH]c3ccccc23)c1`, the Potency result is “inactive”.

As to `COc1ccc(OCc2cccc(C(=O)N3CCCC3)c2)cc1`, the Potency was 25.1 µM (active).

`COC(=O)c1[nH]c2ccccc2c1NS(=O)(=O)c1ccc(OC)cc1OC`: the Potency result is “inactive”.

Consider `C=CCn1c(C)cc(C(=O)CN2C(=O)c3ccccc3C2=O)c1C`, for which the Potency is 3.98 µM (active).

For the compound `CN(C(=O)c1ccccn1)c1nnc(-c2ccccn2)s1`, the Potency was 10 µM (active).

In the case of `Cn1c(NC(=O)c2ccc3c(c2)OCO3)cc(=O)n(C)c1=O`, the Potency result was “inactive”.

Take `COc1ccc2occ(C(=O)c3ccc(N=C(C)N(C)C)cc3)c2c1`: the Potency result was “inactive”.

On to `Cc1nc2ccccc2c(=O)n1CCCn1ccnc1`, for which the Potency entry was “inactive”.

With `CCOC(=O)CCC(=O)OCC(=O)NC(C)C1CC2CCC1C2` (stereo not given), the Potency entry is “inactive”.

Regarding `CCOc1ccc(NC(=O)CSc2nc3c(c(=O)n2-c2ccccc2OC)SCC3)cc1`, the Potency entry was “inactive”.

`Cc1nc2cnc(Nc3ccccc3)nc2n(Cc2ccc(F)cc2)c1=O`: the activity change, negative = inhibition was -0.327% [at 11.4 µM].
